Experimental findings from PubChem BioAssay AID504339 (National Center for Advancing Translational Sciences (NCATS), 2011) are described below.

In all, about 390,000 compounds went through this assay and about 17,000 (4.4%) were called active. Another 8% or so got no clear call; they are omitted. Calls follow the shape of the dose curve; as a rule, active = well fitted inhibition curve with a large enough effect; inconclusive = small, poorly fitted or top-dose-only effect; inactive = no such curve, though single readings can be large or run the other way. Only a selection was taken, and actives are over-represented in it overall.
% is scaled to controls: 0 for no effect and ±100 for the full control effect; potency is read from the fitted curve at half-maximal effect.

Sequence of Lysine-specific demethylase 4A (Homo sapiens) (O75164 whole entry, looked up, the tested form may be a part): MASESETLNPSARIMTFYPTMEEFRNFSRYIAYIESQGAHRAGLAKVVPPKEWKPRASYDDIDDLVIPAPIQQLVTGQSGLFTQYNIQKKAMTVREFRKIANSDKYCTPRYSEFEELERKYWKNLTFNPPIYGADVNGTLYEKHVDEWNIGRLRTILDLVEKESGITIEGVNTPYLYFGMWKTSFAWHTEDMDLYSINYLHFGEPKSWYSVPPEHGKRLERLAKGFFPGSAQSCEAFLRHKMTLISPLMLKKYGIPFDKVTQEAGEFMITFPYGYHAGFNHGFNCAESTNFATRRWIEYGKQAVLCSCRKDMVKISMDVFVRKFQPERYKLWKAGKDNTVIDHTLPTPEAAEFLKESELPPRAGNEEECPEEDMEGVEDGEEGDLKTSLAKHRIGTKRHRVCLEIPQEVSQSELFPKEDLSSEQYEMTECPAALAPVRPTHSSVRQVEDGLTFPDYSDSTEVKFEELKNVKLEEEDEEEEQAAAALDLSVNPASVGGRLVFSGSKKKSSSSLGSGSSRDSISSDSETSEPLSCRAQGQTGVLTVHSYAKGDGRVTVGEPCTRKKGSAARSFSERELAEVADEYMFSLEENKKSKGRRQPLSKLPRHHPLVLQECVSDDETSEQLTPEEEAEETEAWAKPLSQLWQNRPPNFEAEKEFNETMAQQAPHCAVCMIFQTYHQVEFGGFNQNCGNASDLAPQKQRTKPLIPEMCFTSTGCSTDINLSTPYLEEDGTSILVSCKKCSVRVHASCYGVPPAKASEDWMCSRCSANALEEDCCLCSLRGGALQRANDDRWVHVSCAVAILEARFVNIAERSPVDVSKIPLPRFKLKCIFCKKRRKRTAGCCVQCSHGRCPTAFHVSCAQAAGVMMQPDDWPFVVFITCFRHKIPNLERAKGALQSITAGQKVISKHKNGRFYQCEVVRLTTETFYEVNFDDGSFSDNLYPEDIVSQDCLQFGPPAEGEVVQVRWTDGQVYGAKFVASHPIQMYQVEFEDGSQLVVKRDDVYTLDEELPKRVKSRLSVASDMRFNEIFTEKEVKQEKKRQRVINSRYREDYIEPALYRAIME

The test addresses Lysine-specific demethylase 4A (Homo sapiens) (UniProt O75164). Nature of the test: qHTS Assay for Inhibitors of JMJD2A-Tudor Domain. Also: nearly all actives have a fitted effect of over 50% in size. The settings on record: AlphaScreen JMJD2A-Tudor / H3K4me3 peptide binding; series mostly up to 114 µM; activity change, negative = inhibition: at the top concentration.
As to `CCOC(=O)c1ccc(NC(=O)CC2C(=O)N(c3cccc(OC)c3)C(=O)N2C2CCCCC2)cc1` (centres undefined), the “activity change, negative = inhibition” value was -16.6% (inactive). On to `COC1=CC(=O)OC(c2ccc(OC)cc2)C1` (centres undefined), for which the “activity change, negative = inhibition” value was -7.59% (inactive). On the same count and under the same terms, in the case of `O=C(Cn1c(=O)n(Cc2cccs2)c(=O)c2cccnc21)Nc1ccc(F)cc1` it was -9.09% (inactive); in that of `Cn1nc(-c2ccccc2)c(-c2ccccc2)c(C(=O)Nc2ccc(S(N)(=O)=O)cc2)c1=O`, -18.9% (inactive); in that of `Cn1c(=O)c2sccc2n2c(CCC(=O)NCc3ccccc3Cl)nnc12`, -16% (inactive). Turning to `CCn1c2ccccc2c2nnc(N3CCN(c4cc(C)ccc4C)CC3)nc21`, the “activity change, negative = inhibition” value was -12.2% (inactive). Consider `CCOc1ccc(CCNC(=O)CN(c2ccc(C)cc2)S(=O)(=O)N(C)C)cc1OCC`, for which the “activity change, negative = inhibition” value was -2.98% (inactive). With `COc1ccc(CCC(=O)NCCc2csc(-c3ccc(Cl)cc3)n2)cc1`, the “activity change, negative = inhibition” value is -11.2% (inactive). The same measure, in the same setting: in the case of `CCOc1ccc(CC(=O)NC2CCN(Cc3ccccc3)CC2)cc1` it was -6.56% (inactive). On the same count and under the same terms, the value for `COC(=O)c1cc2occc2n1Cc1nc(-c2ccc(C)cc2)oc1C` was -13.8% (inactive); that for `CCc1nn(CC(=O)Nc2cc(C)cc(C)c2)c(=O)c2cc3sccc3n12` was -14.9% (inactive). With `COc1cccc(CNC(=O)c2ccc3c(c2)N(Cc2ccc(C(F)(F)F)cc2)C(=O)c2ccccc2S3)c1OC`, the “activity change, negative = inhibition” value is -9.82% (inactive).

As to `N#Cc1c(N2CCCCC2)nc(N)c2c(N)nc(SCC(=O)O)cc12`, the Potency was 50.1 µM (active). Take `Cc1cc(C)n(-c2nnc(N3CCN(c4ccccc4)CC3)nn2)n1`: the Potency was 50.1 µM (active).

Take `COc1ccccc1-c1cc2nc(C)c(CCC(=O)O)c(C)n2n1`: the “activity change, negative = inhibition” value was 1.33% (inactive).

With `O=C1CSC(=S)N1/N=C/c1ccc(O)c([N+](=O)[O-])c1`, the Potency is 20 µM (active). Take `COc1ccccc1NC(=O)c1cc(S(=O)(=O)NCCc2ccccc2)ccc1F`: the “activity change, negative = inhibition” value was -22.6% (inactive). As to `C#CCOCCOCCOCCNc1nc(N2CCN(C(=O)[C@H](CCCCN)n3cc([C@@H](N)C(C)CC)nn3)CC2)nc(N2CCN(C(=O)[C@H](Cc3ccc(O)cc3)n3cc([C@@H](N)C(C)CC)nn3)CC2)n1` (some centres undefined), the Potency was 44.7 µM (active). Turning to `CCOC(=O)C1CCN(c2ccc(C(=O)O)cc2[N+](=O)[O-])CC1`, the “activity change, negative = inhibition” value was -9.25% (inactive).

`COc1ccc(-n2c(SC)nc3sc4c(c3c2=O)CCN(C(C)=O)C4)cc1`: the “activity change, negative = inhibition” value was -13.3% (inactive). In the case of `COc1ccc(-c2noc(CCC(=O)N(C)c3ccccc3C)n2)cc1`, the “activity change, negative = inhibition” value is -3.42% (inactive). As for `NNC(=O)CSc1nnc(-c2ccccc2)n1-c1ccccc1`, the “activity change, negative = inhibition” value is -15.9% (inactive). On the same count and under the same terms, in the case of `C/C(=N\Nc1ccc(Cl)nn1)c1ccccc1O` it was -30.3% (inactive). As for `Cc1ccc2cc(CCNC(=O)c3c(-c4ccccc4Cl)noc3C)c(=O)[nH]c2c1`, the “activity change, negative = inhibition” value was -5.52% (inactive). On the same count and under the same terms, the value for `O=C(CSc1ncc(S(=O)(=O)c2ccc(Br)cc2)c(=O)[nH]1)Nc1ccc2c(c1)OCCO2` was -23.6% (inactive).

As for `CCOC(=O)c1ccc(NC(=O)CS(=O)(=O)c2cn(CC)c3ccccc23)cc1`, the Potency is 79.4 µM (active). Regarding `COC(=O)c1ccccc1NC(=O)C(Cc1ccccc1)N1Cc2ccccc2C1=O` (centres undefined), the “activity change, negative = inhibition” value was -12.9% (inactive).

In the case of `COc1cc(OC)cc(C(=O)Nc2cc3nn(-c4ccccc4)nc3cc2Cl)c1`, the “activity change, negative = inhibition” value was -5.6% (inactive). In the case of `O=S(=O)(O)c1cc2onnc2c2ccccc12`, the Potency is 50.1 µM (active). Take `CC(C)OP(=O)(OC(C)C)C(Nc1ccccc1)c1cccc([N+](=O)[O-])c1` (centres undefined): the “activity change, negative = inhibition” value is -30.1% (inactive). The same measure, in the same setting: the value for `NC(=O)c1ccc(CN2CCC(Cc3ccccc3)CC2)cc1` was -11.7% (inactive); that for `Cc1cc(C)cc(NC(=O)CCN2C(=O)c3ccccc3C2=O)c1` was -14.1% (inactive). `COc1ccc(-c2cc(C(=O)NC(C(=O)O)C(C)C)c(C)o2)cc1OC` (centres undefined): the “activity change, negative = inhibition” value was -11.8% (inactive). Same read-out and setting: the value for `COc1cc2nc(SCC(=O)Nc3ccccc3F)n3nc(-c4ccccc4)nc3c2cc1OC` was -20.3% (inactive).

On to `CCOC(=O)c1ccccc1NC(=O)c1sc2nc(-c3ccc(F)cc3)cn2c1C`, for which the “activity change, negative = inhibition” value is -18.2% (inactive). The same measure, in the same setting: the value for `O/N=C1\CC2(Cc3nonc31)OCCO2` was -3.95% (inactive); that for `O=S(=O)(c1ccc(Br)cc1)c1nnn2c1nc(N1CCOCC1)c1sccc12` was 2.2% (inactive). `CC(C)(C)c1ccc(C(=O)N2CCC(c3nc(-c4ccc(S(=O)(=O)N5CCCC5)cc4)no3)CC2)cc1`: the “activity change, negative = inhibition” value was -27.7% (inactive). On to `CCOc1nc(NCCN2CCOCC2)nc(Nc2ccc(C)cc2)n1`, for which the “activity change, negative = inhibition” value is -20.1% (inactive).

With `O=C(NC(=O)c1ccccc1)Nc1ccccc1O`, the “activity change, negative = inhibition” value is -5.35% (inactive). Take `O=C(CSc1nnc(COc2ccc(Cl)cc2)n1Cc1ccco1)N1CCNC1=O`: the “activity change, negative = inhibition” value was -15.4% (inactive). Take `CCN1C(=O)c2ccccc2S(=O)c2ccc(C(=O)NCc3ccc(F)cc3)cc21` (centres undefined): the “activity change, negative = inhibition” value was 1.68% (inactive). In the case of `CCc1nc2c(cnn2-c2ccc(C)cc2)c(=O)n1-c1ccc(C)cc1`, the “activity change, negative = inhibition” value is -8% (inactive). Turning to `O=C(Cc1ccccc1)NNC(=O)C1CCN(c2ncccn2)CC1`, the “activity change, negative = inhibition” value is 2.84% (inactive).

On to `CC1CCCC(C)N1C(=O)CN1CCN(c2nc(-c3ccc(F)cc3)cs2)CC1` (centres undefined), for which the Potency is 79.4 µM (active). For `O=C(CCN1CCc2ccccc2C(O)(c2ccccc2)C1)c1ccc2c(c1)OCCO2` (centres undefined), the Potency is 79.4 µM (active). As for `C#CCOCCOCCOCCNc1nc(N2CCN(C(=O)CCCCCCCCCCNC(=O)[C@H](CCCCN)n3cc(C)nn3)CC2)nc(N2CCN(C(=O)CCCCCCCCCCNC(=O)[C@H](CO)n3cc(CCCSC)nn3)CC2)n1`, the Potency is 56.2 µM (active).

Turning to `CN(c1ccccc1)S(=O)(=O)c1ccc2[nH]c(=O)[nH]c2c1`, the “activity change, negative = inhibition” value was -18.4% (inactive). In the case of `CCCCC(CC(C)O)c1n[nH]c(=S)n1-c1ccccc1` (centres undefined), the Potency was 28.2 µM (active).
